Measured values published in PubChem BioAssay AID1159580 (chemical genetic matrix, 2015).
Out of some 5,500 compounds screened, about 2,000 (36%) were called active. Roughly 18% stayed inconclusive and do not appear here. Cut-off read from the data, not from the text of the source: active = normalized growth mostly below about 0.91 (no sharp cut-off); inconclusive = no clear call, values can overlap the other calls; inactive = mostly above about 0.92. Some of the results follow.

Assay: chemical genetic growth profiling, strain panel (AID 1159580);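 note: tested at 20 µM; growth read once vehicle control cultures reached saturation at 30 °C; 1 = growth at the plate median or of vehicle wells; lower values mean less growth of the strain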
Details: S. cerevisiae deletion strains, growth OD

Measured: normalized growth

C[C@@H](NCCc1ccc(O)cc1)[C@@H](O)c1ccc(O)cc1
inactive: locus YAL040C, strain CLN3, hits give low values 0.986 | locus YCL061C, strain MRC1 (second series), hits give low values 0.989 | locus YDR150W, strain NUM1, hits give low values 1.01 | locus YDR363W, strain ESC2, hits give low values 0.991 | locus YER002W, strain NOP16, hits give low values 0.992 | locus YGR229C, strain SMI1, hits give low values 0.99 | locus YJR075W, strain HOC1, hits give low values 0.993 | locus YMR263W, strain SAP30, hits give low values 0.986 | locus YMR307W, strain GAS1, hits give low values 1.02 | locus YNL128W, strain TEP1, hits give low values 0.994 | locus YNL153C, strain GIM3, hits give low values 1.03 | locus YNL175C, strain NOP13, hits give low values 0.999 | locus YNL197C, strain WHI3, hits give low values 0.992 | locus YNL224C, strain SQS1, hits give low values 0.991 | locus YNL322C, strain KRE1, hits give low values 0.974 | locus YOR083W, strain WHI5 (second series), hits give low values 1 | locus YPL055C, strain LGE1, hits give low values 0.995
